Only some compounds are listed: those with a hit (about 2.8% of all), similar ones and a draw of the others.
GLP1R inv ag: GLP-1 receptor (human) inverse agonism; P43220; HEK293 GLP-1R CRE-luciferase, luminescence, 24 h; GLP-1R form is constitutively active; Potency, µM (highest dose often 38.3 µM), for the others: top-dose activity change, negative = inhibition, actives largely listed as inhibitors; 1.6% of 410,000 active; further: potency means the concentration at half of the fitted maximal effect; on the % scale 0 is the no-effect control and ±100 the full control effect; nearly all actives have a fitted effect of over 55% in size
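HEK293 cells stably co-expressing constitutively active GLP-1R and a cAMP-responsive luciferase reporter were seeded in DMEM with 10% Nu serum, given compounds after 12 h, and incubated 24 h at 37 deg C. Luminescence was then read.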
KCNH2 3.1 block: inhibitors of human KCNH2 3.1 potassium channel isoform; U2OS KCNH2 3.1, thallium flux FluxOr; stronger effect = lower value; activity change, % (tested at about 1.8 µM); 0.95% of 340,000 active; AID 720553;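 active means maximum activity change below -70%; inconclusive means maximum activity change from -70% to -50%; inactive means maximum activity change above -50%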;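 further: thallium influx rate constant from kinetic fluorescence after stimulation buffer; on the % scale 0 is the no-effect control and ±100 the full control effect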
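FluxOr-based Tl+ influx in U2OS cells transduced with KCNH2 3.1 virus; rate constants normalized to DMSO controls.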
GLP1R ag: activates the human GLP-1 receptor; AID 624172; P43220; Potency, µM (doses to about 45.6 µM), without a hit: top-dose activation, usual class: activators; HEK293 GLP-1R CRE-luciferase, luminescence, 4-6 h; cells express a hypersensitive GLP-1R form; 0.007% of 380,000 active; further: potency means the concentration at half of the fitted maximal effect; % of control where 0% means no effect
HEK293 tox: cytotoxicity in counter-screen for GLP-1R inverse agonists; HEK293 cAMP-luciferase reporter cells, luminescence, 24 h; Potency, µM (series often up to 38.3 µM), for inactives: at the highest dose activity change, negative = inhibition, hits mostly inhibitors; 0.13% of 410,000 active; AID 624418;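 further: loss of luciferase light is scored as toxicity; potency means the concentration at half of the fitted maximal effect; on the % scale 0 is the no-effect control and ±100 the full control effect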
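To flag toxic compounds, the library was rerun on cells for 24 hr at 37 deg C and 5% CO2. Viability-linked luminescence was captured 12 min after adding luciferase detection reagent.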
hERG WT inh: inhibitors of human wildtype KCNH2 potassium channel | U2OS, BacMam KCNH2, thallium flux FluxOr; stronger effect = lower value | activity change, % at 1.84 µM | Q12809 | AID 720551 | 0.37% of 340,000 active;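 active means maximum activity change below -70%; inconclusive means maximum activity change between -70% and -50%; inactive means maximum activity change above -50%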; further: on the % scale 0 is the no-effect control and ±100 the full control effect
Target sequence (Q12809 whole entry, looked up): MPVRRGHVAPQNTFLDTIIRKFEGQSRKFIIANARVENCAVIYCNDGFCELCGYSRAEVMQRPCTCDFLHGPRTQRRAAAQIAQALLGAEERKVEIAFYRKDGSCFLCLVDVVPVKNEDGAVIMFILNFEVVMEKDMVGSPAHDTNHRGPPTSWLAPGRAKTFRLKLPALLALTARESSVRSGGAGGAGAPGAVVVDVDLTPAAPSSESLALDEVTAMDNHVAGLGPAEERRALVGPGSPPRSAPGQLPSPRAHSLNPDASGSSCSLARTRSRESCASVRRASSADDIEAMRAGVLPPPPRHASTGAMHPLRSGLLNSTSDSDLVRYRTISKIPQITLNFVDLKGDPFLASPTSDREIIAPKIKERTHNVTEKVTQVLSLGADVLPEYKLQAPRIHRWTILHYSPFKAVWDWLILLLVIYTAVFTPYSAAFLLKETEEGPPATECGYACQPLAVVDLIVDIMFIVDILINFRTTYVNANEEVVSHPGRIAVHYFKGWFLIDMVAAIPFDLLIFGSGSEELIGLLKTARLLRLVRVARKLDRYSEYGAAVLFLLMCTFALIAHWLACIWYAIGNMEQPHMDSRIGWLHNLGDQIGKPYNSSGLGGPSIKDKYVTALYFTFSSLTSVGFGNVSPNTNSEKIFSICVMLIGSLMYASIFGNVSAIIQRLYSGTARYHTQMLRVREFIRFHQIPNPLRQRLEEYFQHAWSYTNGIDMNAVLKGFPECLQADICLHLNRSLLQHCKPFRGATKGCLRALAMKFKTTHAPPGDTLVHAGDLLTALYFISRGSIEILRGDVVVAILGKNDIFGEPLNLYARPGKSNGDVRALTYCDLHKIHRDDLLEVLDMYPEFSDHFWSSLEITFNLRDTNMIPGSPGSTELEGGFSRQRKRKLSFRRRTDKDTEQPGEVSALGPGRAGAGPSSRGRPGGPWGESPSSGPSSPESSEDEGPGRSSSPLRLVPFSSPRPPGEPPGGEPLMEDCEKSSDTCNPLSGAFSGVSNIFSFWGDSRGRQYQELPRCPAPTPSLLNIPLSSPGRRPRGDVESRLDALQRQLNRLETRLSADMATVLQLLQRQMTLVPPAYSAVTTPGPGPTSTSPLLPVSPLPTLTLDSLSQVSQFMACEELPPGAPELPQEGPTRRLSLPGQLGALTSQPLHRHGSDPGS
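U2OS cells were transduced with wild-type KCNH2 virus (2.03 x 10^8 / mL) for 4 h at room temperature, then cultured overnight at 37 C. Thallium flux was read with FluxOr dye. Rate constants were normalized to DMSO controls.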
GLS inh: inhibitors of human glutaminase (GLS); O94925; GLS enzymatic activity, qHTS titration; Potency, µM (series often up to 45.5 µM), inactives show at the top dose activity change, negative = inhibition, most hits filed as inhibitors; 0.21% of 410,000 active; AID 624170; further: potency means the concentration at half of the fitted maximal effect; on the % scale 0 is the no-effect control and ±100 the full control effect
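Assay buffer: 45 mM KH2PO4 pH 8.2, 0.02% Tween-20. hKGA acts on L-glutamine (1 mM solution added); product glutamate is reported by an oxidase/peroxidase Amplex Red coupling, with fluorescence taken at baseline and 30 min.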
Starred values were filed as active, the others as inactive; ? = inconclusive; nt = no result shown; [ ] = remark or other dose. Unless noted, the call rests on the fitted dose curve; in most records, active means well fitted curve in the direction sought with a large enough effect; inconclusive means small, poorly fitted or top-dose-only effect, or another doubt; inactive means no such curve, though single readings can be large; an effect the other way counts as inactive or inconclusive.

SMILES | GLP1R inv ag | KCNH2 3.1 block | GLP1R ag | HEK293 tox | hERG WT inh | GLS inh
CC(NC(=O)Nc1cccc([N+](=O)[O-])c1)(C(F)(F)F)C(F)(F)F | ? | -3 | -24% | ? | -2 | 1%
CC(C)COP(=O)(c1ccc(N(C)C)cc1)C(Nc1ccccc1)c1ccccc1 (centres undefined) | ? | -18 | -2% | -20% | -2 | 4%
CCC[C@@H](CN[C@@H](CNC)[C@H](C)CC)NCC1CCC(C(C)(C)C)CC1 (some centres undefined) | 10µM* | -21 | -14% | ? | -8 | 1%
O=C(O)c1ccccc1-c1ccc(C=C2C(=O)N(c3ccccc3)C(=S)N(c3ccccc3)C2=O)o1 | ? | 8 | -9% | ? | -1 | 8.9µM*
C[C@]12CC[C@@H]3c4ccc(OC(=O)N(CCCl)CCCl)cc4CC[C@@H]3[C@H]1CC[C@@H]2OP(=O)(O)O | nt | nt | -6% | nt | nt | -15%
CC(C)n1c(N2CCN(S(=O)(=O)c3cccc([N+](=O)[O-])c3)CC2)nc2ccccc21 | ? | ? | 5% | -26% | 20 | 2%
Ic1ccccc1CN[C@@H]1C2CCN(CC2)[C@@H]1C(c1ccccc1)c1ccccc1 | ? | -75* | -1% | ? | 5 | -2%
CCCC(C)C1(CC)C(=O)NC(=S)NC1=O (centres undefined) | nt | nt | -6% | nt | nt | 4%
CCOC(=O)C(CC)(CC)C(=O)/C=C/c1cccc(Br)c1 | -9% | -4 | -31% | ? | -9 | -16%
CCOc1ccc(C(=O)Nc2cccc(C(=O)OCc3cc(=O)n4nc(C5CC5)sc4n3)c2)cc1 | ? | nt | nt | -13% | nt | -17%
COCCOCCO | nt | nt | 0%[96 µM] | nt | nt | -7%[99.4 µM]
COc1ccc(SC[C@H](C)CN2CC[C@H](C(C)(C)C)CCC2=O)cc1 | ? | -16 | 3% | ? | 3 | -3%
CC(=O)[C@@]1(O)CC[C@@H]2[C@@H]3CCC4=CC(=O)CC[C@]4(C)[C@]3(F)[C@@H](O)C[C@@]21C | nt | nt | -6% | nt | nt | 1%
CCOC(=O)c1ccc(N2C(=O)c3[nH]nc(-c4ccccc4)c3C2c2ccc(CC)cc2)cc1 (centres undefined) | 11µM* | nt | -6% | ? | nt | -5%
COc1ccccc1CN1CCN(C(=O)COc2ccc3ccccc3c2)CC1 | 10µM* | 9 | -4% | 2% | ? | 7%
Fc1ccccc1CNC1CN2CCC1CC2 (centres undefined) | ? | 6 | -1% | -4% | 1 | ?
CC(CN1CCNCC1)(NS(=O)(=O)c1ccccc1)c1ccccc1 (centres undefined) | 3.5µM* | -10 | -6% | ? | -18 | -24%
O=C(Nc1ccc([N+](=O)[O-])cc1)Nc1ccc(OC(F)F)c(Cl)c1 | 3.5µM* | 11 | -8% | ? | -5 | 19%
CCOc1ccccc1N=C1SCCCN1C | 0% | -3 | -3% | -7% | 5 | -11%
COc1ccc(-c2nc(CSCC(=O)N3CCN(c4ccc(F)cc4)CC3)c(C)o2)cc1 | ? | nt | nt | 16% | nt | -1%
C=CCC[C@@H](Cc1ccc(F)cc1)C(=O)OC[C@@H](NC(=O)[C@@H](CC=C)CC(=O)N[C@H](CO)Cc1ccccc1)C(C)(C)C | ? | ? | -2% | 0% | -4 | 15%
CN(CCC#N)C(=O)COC(=O)c1c2c(nc3ccccc13)/C(=C\c1ccco1)CC2 | -28% | -4 | 12% | 341% | 1 | 11µM*
CC(=O)c1c(O)cc2c3c1OC(C)(C)C1CCC(C)(CC31)O2 (centres undefined) | ? | 1 | 1% | -1% | 3 | 6%
CCCCNC(=O)COC(=O)c1c2c(nc3ccccc13)/C(=C/c1cccs1)CC2 | ? | -11 | 1% | 236% | 2 | 9%
Cc1cc(/C=C2\C(=O)NC(=O)N(c3ccccc3F)C2=O)c(C)n1-c1cc(C(=O)O)cc(C(=O)O)c1 | -11% | -5 | -6% | 4% | -22 | 5µM*
SMILES | GLP1R inv ag | KCNH2 3.1 block | GLP1R ag | HEK293 tox | hERG WT inh | GLS inh
Cc1cc(Cl)ccc1C(=O)C1CCCN(C2CCSCC2)C1 (centres undefined) | ? | -87* | 3% | -21% | -34 | -1%
COC(=O)C[C@]1(C(=O)OC)CN(C#N)N(c2ccc(Cl)cc2)C12c1ccccc1-c1ccccc12 | ? | -5 | -4% | 1.1µM* | -6 | 0%
CC1CCC(NC(=O)Cn2c(=O)oc3ccccc32)CC1 (centres undefined) | 36% | 3 | 6% | ? | 1 | 0%
Cc1cc(C)c(C(=O)/C=C/c2ccc(C(C)C)cc2)c(=O)[nH]1 | 1.4µM* | 12 | -3% | ? | -1 | -2%
COc1cc(/C=C2\SC(=S)N(Nc3ncc(C(F)(F)F)cc3Cl)C2=O)ccc1O | 10µM* | -10 | 4% | ? | -3 | ?
Clc1ccc2c(c1)C(c1ccccc1Cl)=NCc1nnc(N3CCN(CCSc4ccccc4)CC3)n1-2 | 0% | -12 | 15% | 13% | -153* | 1%
CCCCCCn1c(O)c(C=NC2CCN(Cc3ccccc3)CC2)c(=O)[nH]c1=O | -2% | -95* | -4% | -7% | -1 | -2%
C=C(CN(C)C)C(=O)c1ccc(C)cc1C | ? | -8 | -13% | 10µM* | -8 | 19%
Cc1ccc(C)c(NC(=O)CSc2nnc([C@@H](N)Cc3c[nH]c4ccccc34)o2)c1 | 7% | -10 | -3% | 3% | -6 | 8%
CCCCCCCCCCOC(=O)Cn1c(COc2ccccc2C)[n+](C)c2ccccc21 | ? | -81* | -2% | ? | ? | 0%
Cc1ccc(C(=O)N/N=C/c2ccc(-c3cccc(Cl)c3)o2)cn1 | 7.9µM* | -3 | -4% | ? | -6 | -1%
CC(Cc1ccccc1)NCCn1cnc2c1c(=O)n(C)c(=O)n2C (centres undefined) | nt | nt | -4%[96 µM] | nt | nt | 1%[99.4 µM]
COc1ccc(N2C(=O)C3[C@@H](C2=O)C2(Cl)C(Cl)=C(Cl)C3(Cl)C2(OC)OC)cc1 (some centres undefined) | -18% | -8 | 0% | 48% | -11 | 7%
CC(C)(C)NS(=O)(=O)c1ccc(OCC(=O)N2CCN(Cc3ccccc3)CC2)cc1 | -26% | -1 | 2% | -1% | -7 | 0%
Cc1ccc(C(=O)Nc2cccc3[nH]c(C(F)(F)F)nc23)cc1 | 8.9µM* | -9 | -1% | ? | 8 | -1%
Cc1c(NC(=O)/C(C#N)=C/c2ccc(-c3cccc(Cl)c3)o2)c(=O)n(-c2ccccc2)n1C | ? | 4 | 5% | ? | -4 | 8%
O=P(Nc1cccc(Cl)c1)(Oc1ccccc1)Oc1ccccc1 | 8.9µM* | -22 | 3% | -18% | -2 | -2%
